The values that follow come from PMC13541613, “GHT-SELEX demonstrates unexpectedly high intrinsic sequence specificity and complex DNA binding of many human transcription factors”.

Holding throughout (experiment): HT-SELEX; 20 mM HEPES pH 7, 140 mM KCl, 5 mM NaCl, 1 mM K2HPO4, 2 mM MgSO4, 100 uM EGTA, ZnSO4, 0.1% Tween20; room temperature, 1 h; high values mean tight binding
What all share (settings): protein: ivt; tags: eGFP (N-terminal); dsDNA, one strand shown

One test has as its target ZNF721 full-length (Homo sapiens, UniProt Q8TF20-2 1-923). A digest of the protocol: (§1)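 Full-length or DNA-binding-domain forms of a tagged transcription factor were produced in HEK293 lysate or cell-free extract and immobilised on beads. Incubation with a randomized 40-base DNA library ran for 1 h at room temperature in HEPES/KCl low-stringency buffer with Tween20, after which bound DNA was washed, heat-eluted, PCR-amplified over successive cycles and Illumina-sequenced. Binding strength is given as the relative k-mer count in selected reads, higher for tighter binding.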

For the next test, the target named is ZNF721 DBD1 (Homo sapiens, UniProt Q8TF20-2 29-461). A digest of the protocol: as §1
Chain of ZNF721 DBD1 (Q8TF20 17-449): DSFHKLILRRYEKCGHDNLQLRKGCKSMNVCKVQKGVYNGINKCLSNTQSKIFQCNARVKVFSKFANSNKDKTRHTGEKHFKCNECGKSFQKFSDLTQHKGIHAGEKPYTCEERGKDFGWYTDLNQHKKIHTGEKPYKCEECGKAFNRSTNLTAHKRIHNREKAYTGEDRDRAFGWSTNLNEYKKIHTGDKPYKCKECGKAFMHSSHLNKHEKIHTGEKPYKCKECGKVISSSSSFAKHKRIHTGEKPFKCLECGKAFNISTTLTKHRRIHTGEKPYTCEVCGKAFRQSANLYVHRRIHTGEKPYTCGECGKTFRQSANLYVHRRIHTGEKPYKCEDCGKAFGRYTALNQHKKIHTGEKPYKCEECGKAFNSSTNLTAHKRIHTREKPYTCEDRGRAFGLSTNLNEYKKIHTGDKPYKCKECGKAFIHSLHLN
The next test has as its target ZNF721 DBD2 (Homo sapiens, UniProt Q8TF20-2 395-923). The method, boiled down:
as §1

Chain of ZNF721 full-length (Q8TF20 other isoform, or with tags, fused parts or gaps): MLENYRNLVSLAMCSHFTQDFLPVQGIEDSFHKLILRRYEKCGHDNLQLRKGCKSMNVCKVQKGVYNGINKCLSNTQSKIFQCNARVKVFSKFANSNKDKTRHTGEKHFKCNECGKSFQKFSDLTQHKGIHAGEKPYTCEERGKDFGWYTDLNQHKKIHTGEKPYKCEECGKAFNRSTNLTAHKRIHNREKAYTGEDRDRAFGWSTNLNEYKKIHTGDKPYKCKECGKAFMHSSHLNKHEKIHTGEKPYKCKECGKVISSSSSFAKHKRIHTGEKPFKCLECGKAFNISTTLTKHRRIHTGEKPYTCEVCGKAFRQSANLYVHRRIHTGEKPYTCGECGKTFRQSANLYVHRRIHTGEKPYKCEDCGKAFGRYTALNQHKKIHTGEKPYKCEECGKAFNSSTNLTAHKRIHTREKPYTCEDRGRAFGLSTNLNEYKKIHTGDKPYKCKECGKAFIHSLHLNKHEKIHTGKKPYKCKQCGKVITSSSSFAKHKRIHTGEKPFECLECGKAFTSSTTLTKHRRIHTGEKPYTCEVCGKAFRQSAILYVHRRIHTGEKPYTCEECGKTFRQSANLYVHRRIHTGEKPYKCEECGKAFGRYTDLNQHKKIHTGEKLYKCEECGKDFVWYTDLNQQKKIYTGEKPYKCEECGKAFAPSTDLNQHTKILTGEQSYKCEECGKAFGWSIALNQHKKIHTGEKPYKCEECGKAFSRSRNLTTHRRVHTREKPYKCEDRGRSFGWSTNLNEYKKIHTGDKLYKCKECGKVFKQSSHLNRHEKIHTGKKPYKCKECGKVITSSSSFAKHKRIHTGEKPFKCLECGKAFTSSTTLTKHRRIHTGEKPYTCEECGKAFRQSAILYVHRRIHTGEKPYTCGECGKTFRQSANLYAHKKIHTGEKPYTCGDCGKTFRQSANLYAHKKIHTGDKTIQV
Chain of ZNF721 DBD2 (Q8TF20 383-911): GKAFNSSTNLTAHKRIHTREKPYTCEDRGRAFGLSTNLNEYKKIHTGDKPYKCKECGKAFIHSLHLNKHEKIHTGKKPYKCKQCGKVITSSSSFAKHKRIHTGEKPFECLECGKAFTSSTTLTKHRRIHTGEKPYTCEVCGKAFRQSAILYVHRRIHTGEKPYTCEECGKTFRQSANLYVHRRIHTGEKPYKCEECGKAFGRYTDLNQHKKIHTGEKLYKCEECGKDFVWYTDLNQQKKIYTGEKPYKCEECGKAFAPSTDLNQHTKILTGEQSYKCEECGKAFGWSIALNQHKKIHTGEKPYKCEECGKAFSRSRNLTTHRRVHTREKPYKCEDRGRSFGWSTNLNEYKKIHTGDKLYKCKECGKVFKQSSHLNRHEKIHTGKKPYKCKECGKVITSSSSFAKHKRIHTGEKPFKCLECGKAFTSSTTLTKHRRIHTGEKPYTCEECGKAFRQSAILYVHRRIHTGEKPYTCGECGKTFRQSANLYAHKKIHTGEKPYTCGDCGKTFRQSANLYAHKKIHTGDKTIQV

In the case of CCCACAACCC, the binding signal with ZNF721 full-length amounted to 0.106 relative 10-mer count; with ZNF721 DBD1 it was 0.00431 relative 10-mer count; with ZNF721 DBD2 it was 0.00348 relative 10-mer count.

AGGGGGAGGG: the binding signal is 0.145 relative 10-mer count in the test with ZNF721 full-length, 0.00752 relative 10-mer count with ZNF721 DBD1 and 0.00515 relative 10-mer count in the test with ZNF721 DBD2.

Consider GTGGGGTGGA, for which the binding signal amounted to 0.103 relative 10-mer count with ZNF721 full-length, 0.00573 relative 10-mer count with ZNF721 DBD1 and 0.00539 relative 10-mer count with ZNF721 DBD2.

Consider GCCCCCGCCC, for which the binding signal is 0.146 relative 10-mer count with ZNF721 full-length, 0.00527 relative 10-mer count in the test with ZNF721 DBD1 and 0.00132 relative 10-mer count with ZNF721 DBD2.

On to CCCCCCCGCC, for which the results for the binding signal with ZNF721 full-length, with ZNF721 DBD1 and in the test with ZNF721 DBD2 were 0.204 relative 10-mer count, 0.00706 relative 10-mer count and 0.00276 relative 10-mer count, respectively.

Turning to CACCCCGCCC, the results for the binding signal with ZNF721 full-length, with ZNF721 DBD1 and with ZNF721 DBD2 were 0.205 relative 10-mer count, 0.00656 relative 10-mer count and 0.003 relative 10-mer count, respectively.

On to CCCACCCACA, for which the binding signal worked out at 0.171 relative 10-mer count with ZNF721 full-length, 0.00688 relative 10-mer count with ZNF721 DBD1 and 0.00959 relative 10-mer count with ZNF721 DBD2.

As for CACCCTACCC, the binding signal in the test with ZNF721 full-length is 0.107 relative 10-mer count; with ZNF721 DBD1, 0.00408 relative 10-mer count; with ZNF721 DBD2, 0.00491 relative 10-mer count.

As to CCGACCCCCC, the binding signal with ZNF721 full-length came to 0.153 relative 10-mer count; with ZNF721 DBD1, 0.00541 relative 10-mer count; in the test with ZNF721 DBD2 it was 0.00108 relative 10-mer count.

Turning to CCCAACCACC, the values for the binding signal with ZNF721 full-length, in the test with ZNF721 DBD1 and with ZNF721 DBD2 were 0.17 relative 10-mer count, 0.00752 relative 10-mer count and 0.00539 relative 10-mer count, respectively.

For CCCCCGCTCC, the results for the binding signal in the test with ZNF721 full-length, with ZNF721 DBD1 and in the test with ZNF721 DBD2 were 0.103 relative 10-mer count, 0.0033 relative 10-mer count and 0.00144 relative 10-mer count, respectively.

Turning to GGGGTGGGGA, the binding signal was found to be 0.194 relative 10-mer count with ZNF721 full-length, 0.0094 relative 10-mer count in the test with ZNF721 DBD1 and 0.00264 relative 10-mer count in the test with ZNF721 DBD2.

CTCCCGCCCC: the values for the binding signal with ZNF721 full-length, with ZNF721 DBD1 and in the test with ZNF721 DBD2 were 0.136 relative 10-mer count, 0.00596 relative 10-mer count and 0.00192 relative 10-mer count, respectively.

Consider GCCCCCACCC, for which the figures for the binding signal in the test with ZNF721 full-length, in the test with ZNF721 DBD1 and with ZNF721 DBD2 were 0.19 relative 10-mer count, 0.0083 relative 10-mer count and 0.00407 relative 10-mer count, respectively.

As for GGGGTGGGCA, the binding signal with ZNF721 full-length came out at 0.11 relative 10-mer count; in the test with ZNF721 DBD1, 0.00381 relative 10-mer count; with ZNF721 DBD2, 0.00395 relative 10-mer count.

Take CCCCACCAAC: the binding signal with ZNF721 full-length was 0.136 relative 10-mer count; with ZNF721 DBD1, 0.00638 relative 10-mer count; with ZNF721 DBD2, 0.00791 relative 10-mer count.

In the case of AAAAAGGCAT, the binding signal with ZNF721 full-length came out at 0.188 relative 10-mer count; in the test with ZNF721 DBD1, 0.00266 relative 10-mer count; in the test with ZNF721 DBD2, 0.155 relative 10-mer count.

On to CCCACACACC, for which the binding signal in the test with ZNF721 full-length worked out at 0.114 relative 10-mer count; with ZNF721 DBD1, 0.00449 relative 10-mer count; with ZNF721 DBD2, 0.00455 relative 10-mer count.

With CTCCACCCCC, the binding signal was 0.178 relative 10-mer count in the test with ZNF721 full-length, 0.00812 relative 10-mer count with ZNF721 DBD1 and 0.00467 relative 10-mer count in the test with ZNF721 DBD2.

For AGCATCTCCA, the binding signal with ZNF721 full-length came out at 0.132 relative 10-mer count; in the test with ZNF721 DBD1 it was 0.0129 relative 10-mer count; with ZNF721 DBD2 it was 0.121 relative 10-mer count.

For the sequence CACCCACCCC, the binding signal in the test with ZNF721 full-length stood at 0.325 relative 10-mer count; in the test with ZNF721 DBD1 it was 0.0153 relative 10-mer count; with ZNF721 DBD2, 0.003 relative 10-mer count.

As to AAAAAAAAGG, the binding signal worked out at 0.175 relative 10-mer count in the test with ZNF721 full-length, 0.00477 relative 10-mer count with ZNF721 DBD1 and 0.12 relative 10-mer count with ZNF721 DBD2.

Turning to AAAAAGAGCA, the binding signal was 0.108 relative 10-mer count with ZNF721 full-length, 0.0078 relative 10-mer count with ZNF721 DBD1 and 0.0193 relative 10-mer count with ZNF721 DBD2.

On to CACCCACCAC, for which the values for the binding signal with ZNF721 full-length, with ZNF721 DBD1 and with ZNF721 DBD2 were 0.196 relative 10-mer count, 0.00949 relative 10-mer count and 0.00779 relative 10-mer count, respectively.

Take CTCCCCCACC: the values for the binding signal with ZNF721 full-length, with ZNF721 DBD1 and with ZNF721 DBD2 were 0.191 relative 10-mer count, 0.0104 relative 10-mer count and 0.00348 relative 10-mer count, respectively.

As for AGGGTTTCCA, the binding signal with ZNF721 full-length came out at 0.106 relative 10-mer count; with ZNF721 DBD1, 0.00128 relative 10-mer count; in the test with ZNF721 DBD2 it was 0.201 relative 10-mer count.

CCACCCTCAC: the binding signal stood at 0.103 relative 10-mer count with ZNF721 full-length, 0.00427 relative 10-mer count with ZNF721 DBD1 and 0.00791 relative 10-mer count with ZNF721 DBD2.

As for CCCACCATCC, the binding signal with ZNF721 full-length is 0.152 relative 10-mer count; with ZNF721 DBD1, 0.00647 relative 10-mer count; with ZNF721 DBD2, 0.00527 relative 10-mer count.

In the case of GAAAAAAAGC, the binding signal with ZNF721 full-length is 0.29 relative 10-mer count; with ZNF721 DBD1, 0.0712 relative 10-mer count; in the test with ZNF721 DBD2 it was 0.0678 relative 10-mer count.

For CCACCCCAAC, the binding signal is 0.162 relative 10-mer count with ZNF721 full-length, 0.00601 relative 10-mer count with ZNF721 DBD1 and 0.00659 relative 10-mer count with ZNF721 DBD2.

Take CCCCCGCGCC: the binding signal with ZNF721 full-length amounted to 0.116 relative 10-mer count; with ZNF721 DBD1, 0.00381 relative 10-mer count; in the test with ZNF721 DBD2, 0.00336 relative 10-mer count.

With ACCCACCGCC, the binding signal with ZNF721 full-length came to 0.114 relative 10-mer count; with ZNF721 DBD1 it was 0.00482 relative 10-mer count; in the test with ZNF721 DBD2, 0.00455 relative 10-mer count.

With CCTCCCACCC, the binding signal in the test with ZNF721 full-length was 0.255 relative 10-mer count; with ZNF721 DBD1, 0.0139 relative 10-mer count; with ZNF721 DBD2, 0.00599 relative 10-mer count.

CACCGTCCCC: the results for the binding signal with ZNF721 full-length, in the test with ZNF721 DBD1 and with ZNF721 DBD2 were 0.111 relative 10-mer count, 0.0039 relative 10-mer count and 0.00252 relative 10-mer count, respectively.

Consider AAAAAGCATA, for which the binding signal with ZNF721 full-length is 0.182 relative 10-mer count; in the test with ZNF721 DBD1, 0.0303 relative 10-mer count; with ZNF721 DBD2, 0.0372 relative 10-mer count.

For GCACCACCCC, the binding signal worked out at 0.103 relative 10-mer count with ZNF721 full-length, 0.00358 relative 10-mer count in the test with ZNF721 DBD1 and 0.00815 relative 10-mer count with ZNF721 DBD2.

CCCCGCCCTC: the binding signal with ZNF721 full-length is 0.146 relative 10-mer count; with ZNF721 DBD1, 0.00601 relative 10-mer count; with ZNF721 DBD2, 0.00216 relative 10-mer count.
